Among the data in PubChem BioAssay AID540364 (The Scripps Research Institute Molecular Screening Center, 2011) are activation values, retold here.

The whole screen tested about 360,000 compounds, of which about 2,000 (0.56%) were called active. The list comes from a sample in which actives are over-represented; it also holds similar structures and randomly drawn compounds. Unmarked numbers belong to inactive results.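 Rule for the calls: active = activation above the average of all compounds screened plus 3 SD, cutoff fixed separately per campaign (cut at about 7.5% in these data); inactive = the rest.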

The assay is described as follows: GAA850 frataxin promoter reporter upregulation – cell-based, luciferase luminescence, HEK293 lucGAA850, primary screen (AID 540364).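 Note: 0% = DMSO wells and 100% = 10 µM SAHA wells.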 Conditions: HEK293 lucGAA850 FXN promoter luciferase reporter, 24 h; at 6 µM; hits give high values; percent of 10 µM SAHA response.
As for `CCN(CC)C(=O)CSc1nnc(CNc2ccc(F)cc2)n1Cc1ccco1`, the activation is -2.98%. On to `Cc1cc(C)n2nc(CNS(=O)(=O)c3c(F)c(F)c(F)c(F)c3F)nc2n1`, for which the activation is 8.27% (active). On to `COc1ccc(-c2csc(Nc3ccc(O)cc3)n2)cc1`, for which the activation is 8.06% (active). As to `CC[C@]1(C(=O)OC)[C@H]2C(=O)N(Cc3ccccc3)C(=O)[C@H]2[C@H]2CN=C(SCc3ccc(C#N)cc3)N21`, the activation was 13.3% (active). For `O=C(NC1CCCC1)C(c1ccco1)N(C(=O)c1csnn1)c1ccccc1` (stereo unspecified), the activation was 0.36%.

With `CCc1ccc2nc3sc(C(=O)Nc4nnc(CC)s4)c(N)c3cc2c1`, the activation is 3.44%. With `CCCCn1c(SCC(=O)NCCc2ccc(OC)c(OC)c2)nc2c1c(=O)n(C)c(=O)n2C`, the activation is 7.97% (active).

Regarding `CCOc1ccc2[nH]c(=O)c(CN(Cc3nnnn3CCc3ccccc3)CC3CCCO3)cc2c1` (stereo unspecified), the activation is 1.4%.

Turning to `CC(C)(C)c1ccc(C(=O)NCc2ccco2)cc1`, the activation was 8.75% (active).

As for `CSc1nsc(SCC(=O)Nc2cc(C(=O)O)ccc2C)n1`, the activation was 0.88%.

Consider `CC(C)NC(=O)C1(C)CCCCN1Cc1cccc(C(F)(F)F)c1` (stereo unspecified), for which the activation is 0.98%. As for `COc1ccc(-c2csc(Nc3cccc(C)n3)n2)cc1OC`, the activation is 0.8%. The result for `Cn1cc(S(=O)(=O)Nc2ccc(Cl)cc2Cl)c(=O)n(C)c1=O` reads 1.45%; that for `Cc1cccc(C(=O)NC2CCN(CC(=O)Nc3cccc(Cl)c3)CC2)c1`, -1.24%; that for `O=C(NCCN1CCOCC1)c1ccccc1N1C(=O)[C@@H]2Cc3c([nH]c4ccccc34)C(c3cccc(Cl)c3)N2C1=O` (stereo partly specified), -10.6%. The result for `Cc1ccc2c(c1)N(CC(=O)NCC1CCCO1)C(=O)CO2` (stereo unspecified) reads 0.58%; that for `COc1ccc(-c2cc(C(F)(F)F)nc(S(C)(=O)=O)n2)cc1OC`, 16.9% (active); that for `CCOC(=O)C1=C(O)/C(=C/c2ccc(OCC(=O)Nc3ccc(C)cc3)cc2)N=C1C`, -1.6%. As for `O=C(N[C@H]1C/C=C\C(c2cccc(F)c2)N(Cc2ccccc2)C(=O)C1)OCC1c2ccccc2-c2ccccc21` (stereo partly specified), the activation is -2.16%. Turning to `COc1ccc(/C=C/C(=O)Nc2ccc(C34CC5CC(CC(O)(C5)C3)C4)cc2)cc1OC`, the activation was 7.97% (active).

For `O=C(/C=C/Sc1ncn[nH]1)c1ccc(Cl)cc1`, the activation was 23.3% (active). On to `COc1cccc(N(C(=O)c2ccn[nH]2)C2(C(=O)Nc3c(C)cccc3C)CCCCC2)c1`, for which the activation is -6.45%. Take `Nc1ccc(C(=O)Nc2ccccc2N)cc1`: the activation is 13.5% (active). For the molecule `COc1cc(/C=C/C(=O)Nc2ccc(OC)c(S(=O)(=O)N3CCOCC3)c2)ccc1OCC#N`, the activation was -0.85%. For `CCCN=C1N(C)C[C@@H]2[C@@H]3C(=O)N(Cc4ccccc4)C(=O)[C@@H]3[C@](C)(C(=O)OC)N12` the value was -0.73%; for `Cc1ccc(CC2(C)C(=O)Nc3ccc(OC(F)(F)F)cc32)cc1` (stereo unspecified), -1%; for `COc1ccc(-c2cc(C(=O)N(C)Cc3ccc(OC)c(OC)c3OC)c3ccccc3n2)cc1OC`, -6.82%. The result for `CCOC(=O)c1nn(-c2cccc(C)c2)cc1C(=O)c1ccccc1` reads 6.71%; that for `CC[C@@]12C(=O)N(c3ccccc3)C(=O)N1[C@H](c1ccc(Br)cc1)[C@@H]1C(=O)N(C(C)(C)C)C(=O)[C@@H]12`, 15% (active).

Regarding `O=C(c1cc(-c2ccc(Cl)cc2)on1)N1CCN(c2ccccc2)CC1`, the activation is 3.73%.

For the molecule `COc1ccc(C2Nc3ccccc3C(=O)N2c2ccc(Cl)cc2)cc1Cn1cc([N+](=O)[O-])cn1` (stereo unspecified), the activation is 10.7% (active). Regarding `CCOc1cccc2cc(C(=O)OCC(=O)Nc3c(C)cccc3CC)c(=O)oc12`, the activation was 1.17%. As for `CCOc1ccc(NC(=S)N2CCCCCC2)cc1`, the activation was 1.3%. The result for `CC/C(=C(/c1ccccc1)c1ccc(OCC[N+](C)(C)C)cc1)c1ccccc1` reads -0.77%; that for `CCOC(=O)N1CCC(c2cc(=O)n(-c3ccccc3)[nH]2)CC1`, 1.97%; that for `COCc1cc(=O)oc2cc(NS(=O)(=O)c3ccc(C)cc3)ccc12`, 0.66%.

For the molecule `O=C(CC1C(=O)NCCN1C(=O)c1ccc([N+](=O)[O-])cc1)Nc1cccc(Cl)c1` (stereo unspecified), the activation is 0.62%. The result for `COc1ccc(C2CC(=O)Nc3sc(=N)c4c(N)c(C#N)c(N)nc4c32)cc1OC` (stereo unspecified) reads 5.47%; that for `COc1cccc(OC)c1C(=O)Nc1ccc(Cc2ccncc2)cc1`, 3.03%; that for `N#Cc1ccc(CSc2ncccn2)cc1`, 2.06%. The result for `Cc1cccn2c(=O)c3cc(C(=O)NC4CCCCC4)sc3nc12` reads 2%; that for `Cc1cccc(NC(=O)CN2CCCN(S(=O)(=O)c3ccc(Br)s3)CC2)c1`, 0.67%; that for `Cc1c(C(C)(C)O)[nH]c2ccc(C#N)cc12`, 2.02%. `Cc1ccc(C(NC(=O)C2CCN(CCOc3ccc(Cl)cc3Cl)CC2)c2ccccn2)cc1` (stereo unspecified): the activation is 1.16%.

For the molecule `COc1ccc(N(CC(=O)N2CCCCCC2)S(=O)(=O)c2ccccc2)cc1`, the activation is -0.03%. Turning to `O=C(O)CCCCCCCCCC[n+]1ccccc1`, the activation was 0.28%.

Regarding `O=C1N=C(N2CCc3ccccc3C2)S/C1=C\c1ccc(O)cc1`, the activation is -0.01%. The result for `CCCCc1ccc(NC(=S)N2CCCC(CO)C2)cc1` (stereo unspecified) reads 9.18% (active); that for `Cc1ccc(O/C=C2\OC(=O)c3ccccc32)cc1`, -0.57%. The result for `COc1ccc(-n2cc(-c3ccccc3)c3c(=S)nc[nH]c32)cc1` reads 8.54% (active); that for `C[C@H]1CN([C@@H](C)CO)C(=O)CCCn2cc(nn2)CO[C@@H]1CN(C)S(=O)(=O)c1ccc(-c2ccccc2)cc1`, -1.7%. On to `COCCn1c(=NC(=O)c2ccccc2[N+](=O)[O-])sc2cc(S(C)(=O)=O)ccc21`, for which the activation is 8.06% (active). As for `COC(=O)CSc1snnc1-c1ccc(Cl)c(Cl)c1`, the activation was 2.88%.

Regarding `CC1(Cc2ccccc2C#N)C(=O)Nc2ccc(-c3ccc4[nH]ccc4c3)cc21` (stereo unspecified), the activation was -5.44%.

As to `Cc1ccc(-n2nc(N)c3c(=O)oc(N(C)C)nc32)cc1`, the activation is -0.82%. The result for `Cc1noc(C)c1NC(=O)Nc1ccc2c(c1)C(=O)N([C@H](C)CO)C[C@H](C)[C@@H](CN(C)S(=O)(=O)c1cn(C)cn1)O2` reads 0.14%. The result for `O=C(O)c1ccccc1-c1cccc2nncn12` reads 0.6%; that for `COc1ccc(Br)cc1S(=O)(=O)N1CCN=C1C`, 2.93%. `CC1CCc2c(sc3nc4n(c(=O)c23)CCS4)C1` (stereo unspecified): the activation is 3.94%. The result for `CC(C)c1ccc(S(=O)(=O)N2CCC3(CC2)OCCO3)cc1` reads -0.76%. The result for `Cc1nc(-c2ccc(F)cc2)c(CC(=O)Nc2cc(S(=O)(=O)N3CCCCC3)ccc2C)s1` reads 18.7% (active); that for `O=C(NC1CCCCCCC1)c1cccs1`, 1.55%; that for `O=C(O)c1ccccc1N=N/C(=N/Nc1cc(S(=O)(=O)O)ccc1O)c1ccccc1`, -1.25%. Take `COc1ccc(NC(=S)SC)cc1OC`: the activation was 0.31%. For the molecule `CCOC(=O)c1[nH]c2ccc(C)cc2c1N=C(C)N(C)C`, the activation is 2.12%. For `CSc1ccccc1-c1nnc(-c2ccc(Cl)cc2)o1` the value was 5.35%. For the molecule `CCOc1ccc(N2C(=O)/C(=C/c3ccc(C)o3)N(C)C2=S)cc1`, the activation was 4.15%. For `O=S(=O)(c1ccc(Sc2nnc3ccccn23)nc1)N1CCOCC1` the value was -1.38%; for `Cc1cc(C(=O)O)c(S(C)(=O)=O)s1`, -0.08%. For `COc1ccc(S(=O)(=O)N(C)C)cc1NC(=O)CSc1ncccn1` the value was 2.15%. For `COc1ccc(CNC(=O)c2ccc(-c3cccnc3)c3ccoc23)cc1OC` the value was 1.42%. Take `CCOC(=O)C1CCN(C(=O)Cn2nc(C)c3c(C)n(-c4ccccc4)nc3c2=O)CC1`: the activation is -0.2%.

For `O=C(CCN1C(=O)c2ccncc2C1=O)Nc1ccc2c(c1)OCCO2`, the activation is -1.17%. For `NC(c1csc(NC(=O)Nc2ccccc2Oc2ccccc2)n1)c1ccccc1Cl` (stereo unspecified) the value was -1.81%; for `CC1CN(Cc2ccco2)C(=S)N(c2ccccc2)C1=O` (stereo unspecified), 2.7%. The result for `CCC1(CC)C(=O)C2=C3C1[C@H](C(=O)OC)C=C(C(=O)OC)C[C@H]3[C@H]1C(=O)N(Cc3ccccc3)C(=O)[C@H]1[C@H]2C` (stereo partly specified) reads -4.42%.
